Measured values from the supplement of paper PMC11732987, “Enantioselective OTUD7B fragment discovery through chemoproteomics screening and high-throughput optimisation” (Communications Chemistry, 2025).

Columns and labels:
Test in all cases: log2 ratio of Biotin-Ahx-Ub-VS probe labelling (fragment/DMSO); higher = less target engagement (more negative = stronger competition), active = hit call of the paper (q ≤ 0.05, log2 ratio ≤ -1)
Conditions in all cases: compound concentration: 200 uM; treatment time: 3 h
USP42 = biological target: T1, USP42 (UniProt Q9H9J4)
T1 sequence (whole entry): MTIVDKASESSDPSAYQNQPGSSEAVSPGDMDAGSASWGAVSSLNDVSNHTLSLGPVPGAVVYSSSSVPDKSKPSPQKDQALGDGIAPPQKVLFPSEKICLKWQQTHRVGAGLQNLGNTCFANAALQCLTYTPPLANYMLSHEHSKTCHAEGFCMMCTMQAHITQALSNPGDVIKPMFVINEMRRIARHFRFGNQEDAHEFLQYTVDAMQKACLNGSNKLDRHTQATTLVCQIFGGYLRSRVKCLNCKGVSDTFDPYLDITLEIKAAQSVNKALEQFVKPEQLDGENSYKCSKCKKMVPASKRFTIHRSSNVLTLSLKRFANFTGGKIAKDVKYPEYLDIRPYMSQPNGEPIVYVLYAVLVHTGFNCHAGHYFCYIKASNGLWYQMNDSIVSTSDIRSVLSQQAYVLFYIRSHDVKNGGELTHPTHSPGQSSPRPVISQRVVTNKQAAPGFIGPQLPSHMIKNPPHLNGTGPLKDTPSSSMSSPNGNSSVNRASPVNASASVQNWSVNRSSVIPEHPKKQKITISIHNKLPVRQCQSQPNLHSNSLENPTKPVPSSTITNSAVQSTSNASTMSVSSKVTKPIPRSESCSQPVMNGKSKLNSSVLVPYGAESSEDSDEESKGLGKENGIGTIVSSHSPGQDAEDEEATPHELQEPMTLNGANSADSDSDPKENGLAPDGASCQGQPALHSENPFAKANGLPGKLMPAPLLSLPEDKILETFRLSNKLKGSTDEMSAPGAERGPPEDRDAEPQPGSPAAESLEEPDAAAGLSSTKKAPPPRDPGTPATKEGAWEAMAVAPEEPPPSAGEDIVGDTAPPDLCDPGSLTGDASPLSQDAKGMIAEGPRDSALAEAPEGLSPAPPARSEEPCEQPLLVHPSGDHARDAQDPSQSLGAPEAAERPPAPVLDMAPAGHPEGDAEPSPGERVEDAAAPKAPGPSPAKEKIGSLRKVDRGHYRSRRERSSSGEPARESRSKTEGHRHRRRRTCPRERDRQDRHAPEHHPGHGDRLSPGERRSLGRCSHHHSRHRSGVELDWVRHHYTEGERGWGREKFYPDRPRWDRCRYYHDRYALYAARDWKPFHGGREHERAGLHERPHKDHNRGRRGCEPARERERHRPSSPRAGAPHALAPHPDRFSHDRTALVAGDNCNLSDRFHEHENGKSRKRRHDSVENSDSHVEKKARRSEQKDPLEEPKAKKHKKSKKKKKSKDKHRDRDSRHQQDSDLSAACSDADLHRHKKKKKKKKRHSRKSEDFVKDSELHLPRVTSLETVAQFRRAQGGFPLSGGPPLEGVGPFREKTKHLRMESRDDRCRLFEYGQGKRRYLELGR
In short: (§1)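 Labelled DUBs from HEK293T lysate were NeutrAvidin-enriched, digested with LysC and trypsin, and run by diaPASEF LC-MS/MS. Before that, each 495 µg sample in Tris/CHAPS/IGEPAL buffer with protease inhibitors was treated in triplicate with fragment at 200 µM or vehicle for 3 h, then with Biotin-Ahx-Ub-VS at 0.5 µM final for 1 h. Values are average log2 ratios of fragment over vehicle by unpaired t-test, based on global-median-normalised Spectronaut label-free quantities from proteins with ≥2 unique peptides.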

USP46 = USP46 (UniProt P62068)
Sequence of USP46 (P62068 whole entry): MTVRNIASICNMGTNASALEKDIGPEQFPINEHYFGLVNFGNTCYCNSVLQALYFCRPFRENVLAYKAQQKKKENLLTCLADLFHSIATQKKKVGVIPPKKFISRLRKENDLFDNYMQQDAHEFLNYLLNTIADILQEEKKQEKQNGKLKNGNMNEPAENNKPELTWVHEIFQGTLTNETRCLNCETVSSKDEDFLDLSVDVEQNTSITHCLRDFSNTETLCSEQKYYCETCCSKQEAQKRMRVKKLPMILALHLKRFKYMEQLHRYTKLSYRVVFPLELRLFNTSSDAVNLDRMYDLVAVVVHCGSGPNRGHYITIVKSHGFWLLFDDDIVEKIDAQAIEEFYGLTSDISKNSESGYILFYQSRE
In short: as §1

USP47 = biological target: T2, USP47 (UniProt Q96K76)
T2 sequence (whole entry): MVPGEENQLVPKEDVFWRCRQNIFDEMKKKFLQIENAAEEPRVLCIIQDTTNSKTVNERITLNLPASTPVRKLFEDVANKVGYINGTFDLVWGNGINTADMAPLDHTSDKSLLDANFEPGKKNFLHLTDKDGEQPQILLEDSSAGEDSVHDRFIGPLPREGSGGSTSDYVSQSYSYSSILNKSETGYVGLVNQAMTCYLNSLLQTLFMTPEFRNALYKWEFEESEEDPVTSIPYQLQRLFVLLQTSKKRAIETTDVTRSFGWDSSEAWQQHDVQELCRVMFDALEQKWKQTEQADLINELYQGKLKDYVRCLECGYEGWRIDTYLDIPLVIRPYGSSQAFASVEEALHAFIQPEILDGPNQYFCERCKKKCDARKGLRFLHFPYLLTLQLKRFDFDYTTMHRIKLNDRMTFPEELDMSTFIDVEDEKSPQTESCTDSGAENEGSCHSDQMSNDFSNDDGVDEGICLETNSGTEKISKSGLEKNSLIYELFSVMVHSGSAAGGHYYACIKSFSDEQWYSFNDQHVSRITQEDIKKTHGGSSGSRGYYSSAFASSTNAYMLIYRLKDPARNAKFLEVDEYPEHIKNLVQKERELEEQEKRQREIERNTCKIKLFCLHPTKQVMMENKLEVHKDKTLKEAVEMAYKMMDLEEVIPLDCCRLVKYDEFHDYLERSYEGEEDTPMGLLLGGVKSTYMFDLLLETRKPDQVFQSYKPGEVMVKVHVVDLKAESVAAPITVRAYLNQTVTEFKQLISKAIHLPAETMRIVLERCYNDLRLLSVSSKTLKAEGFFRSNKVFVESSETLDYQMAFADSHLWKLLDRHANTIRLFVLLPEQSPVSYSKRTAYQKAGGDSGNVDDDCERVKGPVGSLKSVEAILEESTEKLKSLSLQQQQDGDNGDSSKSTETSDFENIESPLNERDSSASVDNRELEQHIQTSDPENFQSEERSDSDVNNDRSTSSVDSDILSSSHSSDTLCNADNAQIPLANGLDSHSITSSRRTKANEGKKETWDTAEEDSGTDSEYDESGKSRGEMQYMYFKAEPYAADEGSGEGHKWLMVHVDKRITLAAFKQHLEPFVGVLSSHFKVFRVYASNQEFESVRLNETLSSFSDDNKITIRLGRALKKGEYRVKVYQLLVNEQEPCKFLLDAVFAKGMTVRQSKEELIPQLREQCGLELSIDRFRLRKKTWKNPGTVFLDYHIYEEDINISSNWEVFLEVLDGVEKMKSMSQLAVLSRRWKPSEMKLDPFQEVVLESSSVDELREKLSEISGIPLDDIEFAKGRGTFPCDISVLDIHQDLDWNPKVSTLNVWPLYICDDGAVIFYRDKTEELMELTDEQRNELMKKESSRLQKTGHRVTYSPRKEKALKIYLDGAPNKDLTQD
In short: as §1

USP48 = biological target: T3, USP48 (UniProt Q86UV5)
T3 sequence (whole entry): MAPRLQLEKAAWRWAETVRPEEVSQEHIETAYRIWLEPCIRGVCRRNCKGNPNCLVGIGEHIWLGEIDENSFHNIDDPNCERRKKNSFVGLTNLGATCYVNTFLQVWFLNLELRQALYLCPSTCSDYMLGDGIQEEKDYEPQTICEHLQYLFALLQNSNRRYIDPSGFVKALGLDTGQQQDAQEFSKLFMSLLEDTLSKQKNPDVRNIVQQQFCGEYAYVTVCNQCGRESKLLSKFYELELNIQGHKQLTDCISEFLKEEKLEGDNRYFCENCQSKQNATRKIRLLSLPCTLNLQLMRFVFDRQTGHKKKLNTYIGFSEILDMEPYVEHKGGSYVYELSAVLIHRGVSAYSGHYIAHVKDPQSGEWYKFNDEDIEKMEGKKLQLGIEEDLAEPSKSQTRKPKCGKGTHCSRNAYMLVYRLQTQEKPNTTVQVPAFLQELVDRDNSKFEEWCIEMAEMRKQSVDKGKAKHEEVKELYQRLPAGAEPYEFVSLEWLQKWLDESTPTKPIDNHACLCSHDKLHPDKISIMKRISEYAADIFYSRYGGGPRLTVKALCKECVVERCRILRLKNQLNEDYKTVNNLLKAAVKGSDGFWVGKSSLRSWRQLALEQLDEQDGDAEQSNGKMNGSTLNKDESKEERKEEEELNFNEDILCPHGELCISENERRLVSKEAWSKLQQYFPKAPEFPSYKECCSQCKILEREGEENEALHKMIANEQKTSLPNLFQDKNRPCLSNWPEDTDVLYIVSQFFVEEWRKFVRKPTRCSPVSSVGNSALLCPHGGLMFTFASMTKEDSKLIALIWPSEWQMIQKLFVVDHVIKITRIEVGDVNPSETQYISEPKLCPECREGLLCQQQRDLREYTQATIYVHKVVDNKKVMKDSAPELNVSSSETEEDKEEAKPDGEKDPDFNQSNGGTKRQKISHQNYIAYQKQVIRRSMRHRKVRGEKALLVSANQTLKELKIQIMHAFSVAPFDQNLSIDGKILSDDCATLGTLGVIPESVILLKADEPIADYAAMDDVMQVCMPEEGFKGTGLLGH
In short: as §1

USP5 = biological target: T4, USP5 (UniProt P45974)
T4 sequence (whole entry): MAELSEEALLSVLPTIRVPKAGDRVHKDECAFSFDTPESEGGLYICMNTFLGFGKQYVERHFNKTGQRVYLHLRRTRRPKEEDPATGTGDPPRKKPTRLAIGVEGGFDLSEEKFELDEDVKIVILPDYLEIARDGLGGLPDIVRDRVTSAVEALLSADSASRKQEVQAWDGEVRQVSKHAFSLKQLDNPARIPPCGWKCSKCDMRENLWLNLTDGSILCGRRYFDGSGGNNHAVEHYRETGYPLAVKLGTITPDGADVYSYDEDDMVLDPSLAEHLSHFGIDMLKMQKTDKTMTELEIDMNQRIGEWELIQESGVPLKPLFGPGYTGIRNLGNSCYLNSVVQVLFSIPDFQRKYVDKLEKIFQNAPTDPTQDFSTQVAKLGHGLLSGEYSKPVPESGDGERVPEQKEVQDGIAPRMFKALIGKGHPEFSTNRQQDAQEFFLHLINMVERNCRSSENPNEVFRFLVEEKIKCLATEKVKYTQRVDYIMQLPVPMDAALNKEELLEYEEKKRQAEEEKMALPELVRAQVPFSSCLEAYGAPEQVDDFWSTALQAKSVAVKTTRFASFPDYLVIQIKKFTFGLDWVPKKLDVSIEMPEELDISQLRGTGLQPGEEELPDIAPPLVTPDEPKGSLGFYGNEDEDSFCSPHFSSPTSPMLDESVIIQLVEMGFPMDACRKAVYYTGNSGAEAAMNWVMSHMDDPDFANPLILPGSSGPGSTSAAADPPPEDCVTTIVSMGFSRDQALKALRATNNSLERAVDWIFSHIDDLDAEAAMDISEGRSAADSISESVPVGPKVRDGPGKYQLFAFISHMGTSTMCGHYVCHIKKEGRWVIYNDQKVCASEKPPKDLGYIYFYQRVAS
In short: as §1

USP54 = USP54 (UniProt Q70EL1)
Sequence of USP54 (Q70EL1 whole entry): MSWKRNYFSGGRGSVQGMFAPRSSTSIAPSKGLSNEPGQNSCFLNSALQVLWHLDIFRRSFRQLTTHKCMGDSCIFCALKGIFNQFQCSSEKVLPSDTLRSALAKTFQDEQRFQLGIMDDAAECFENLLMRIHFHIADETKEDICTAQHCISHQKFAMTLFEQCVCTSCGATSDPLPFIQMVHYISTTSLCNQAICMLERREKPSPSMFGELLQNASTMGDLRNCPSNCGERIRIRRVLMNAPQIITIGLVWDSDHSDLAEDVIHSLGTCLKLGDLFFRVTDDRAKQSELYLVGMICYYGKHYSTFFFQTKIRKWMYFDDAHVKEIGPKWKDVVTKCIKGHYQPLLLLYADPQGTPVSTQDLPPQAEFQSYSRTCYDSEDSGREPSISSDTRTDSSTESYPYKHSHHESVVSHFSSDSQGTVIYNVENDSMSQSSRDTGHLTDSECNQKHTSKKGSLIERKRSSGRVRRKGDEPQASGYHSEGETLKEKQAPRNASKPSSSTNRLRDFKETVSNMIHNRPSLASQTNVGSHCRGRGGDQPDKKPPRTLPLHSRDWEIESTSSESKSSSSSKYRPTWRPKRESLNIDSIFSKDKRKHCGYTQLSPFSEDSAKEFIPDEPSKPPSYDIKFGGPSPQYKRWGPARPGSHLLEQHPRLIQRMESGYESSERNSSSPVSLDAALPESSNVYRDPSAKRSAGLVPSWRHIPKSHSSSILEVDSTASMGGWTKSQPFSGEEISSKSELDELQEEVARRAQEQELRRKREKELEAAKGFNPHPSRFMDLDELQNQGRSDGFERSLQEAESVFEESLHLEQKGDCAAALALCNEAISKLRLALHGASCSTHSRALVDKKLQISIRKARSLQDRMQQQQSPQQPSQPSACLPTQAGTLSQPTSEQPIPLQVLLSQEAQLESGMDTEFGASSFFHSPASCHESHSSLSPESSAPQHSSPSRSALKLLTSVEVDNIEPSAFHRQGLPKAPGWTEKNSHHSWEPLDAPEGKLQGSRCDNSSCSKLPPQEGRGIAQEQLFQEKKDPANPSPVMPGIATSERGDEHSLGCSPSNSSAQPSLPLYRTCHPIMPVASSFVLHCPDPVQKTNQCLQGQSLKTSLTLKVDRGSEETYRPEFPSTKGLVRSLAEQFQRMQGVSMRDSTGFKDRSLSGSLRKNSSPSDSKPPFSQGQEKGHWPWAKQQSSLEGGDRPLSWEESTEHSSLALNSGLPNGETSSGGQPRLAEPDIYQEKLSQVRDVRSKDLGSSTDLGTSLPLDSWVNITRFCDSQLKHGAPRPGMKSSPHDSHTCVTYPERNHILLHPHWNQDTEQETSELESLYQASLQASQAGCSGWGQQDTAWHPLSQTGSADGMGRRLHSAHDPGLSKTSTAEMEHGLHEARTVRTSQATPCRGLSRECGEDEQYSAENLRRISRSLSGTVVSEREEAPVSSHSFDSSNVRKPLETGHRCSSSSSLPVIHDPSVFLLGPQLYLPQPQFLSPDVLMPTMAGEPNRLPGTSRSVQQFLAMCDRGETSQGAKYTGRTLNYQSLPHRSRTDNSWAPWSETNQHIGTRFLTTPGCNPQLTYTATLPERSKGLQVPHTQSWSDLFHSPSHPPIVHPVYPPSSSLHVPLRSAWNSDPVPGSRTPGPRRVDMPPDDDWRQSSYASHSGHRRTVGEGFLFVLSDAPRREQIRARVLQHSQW
In short: as §1

USP7 = USP7 (UniProt Q93009)
Sequence of USP7 (Q93009 whole entry, looked up): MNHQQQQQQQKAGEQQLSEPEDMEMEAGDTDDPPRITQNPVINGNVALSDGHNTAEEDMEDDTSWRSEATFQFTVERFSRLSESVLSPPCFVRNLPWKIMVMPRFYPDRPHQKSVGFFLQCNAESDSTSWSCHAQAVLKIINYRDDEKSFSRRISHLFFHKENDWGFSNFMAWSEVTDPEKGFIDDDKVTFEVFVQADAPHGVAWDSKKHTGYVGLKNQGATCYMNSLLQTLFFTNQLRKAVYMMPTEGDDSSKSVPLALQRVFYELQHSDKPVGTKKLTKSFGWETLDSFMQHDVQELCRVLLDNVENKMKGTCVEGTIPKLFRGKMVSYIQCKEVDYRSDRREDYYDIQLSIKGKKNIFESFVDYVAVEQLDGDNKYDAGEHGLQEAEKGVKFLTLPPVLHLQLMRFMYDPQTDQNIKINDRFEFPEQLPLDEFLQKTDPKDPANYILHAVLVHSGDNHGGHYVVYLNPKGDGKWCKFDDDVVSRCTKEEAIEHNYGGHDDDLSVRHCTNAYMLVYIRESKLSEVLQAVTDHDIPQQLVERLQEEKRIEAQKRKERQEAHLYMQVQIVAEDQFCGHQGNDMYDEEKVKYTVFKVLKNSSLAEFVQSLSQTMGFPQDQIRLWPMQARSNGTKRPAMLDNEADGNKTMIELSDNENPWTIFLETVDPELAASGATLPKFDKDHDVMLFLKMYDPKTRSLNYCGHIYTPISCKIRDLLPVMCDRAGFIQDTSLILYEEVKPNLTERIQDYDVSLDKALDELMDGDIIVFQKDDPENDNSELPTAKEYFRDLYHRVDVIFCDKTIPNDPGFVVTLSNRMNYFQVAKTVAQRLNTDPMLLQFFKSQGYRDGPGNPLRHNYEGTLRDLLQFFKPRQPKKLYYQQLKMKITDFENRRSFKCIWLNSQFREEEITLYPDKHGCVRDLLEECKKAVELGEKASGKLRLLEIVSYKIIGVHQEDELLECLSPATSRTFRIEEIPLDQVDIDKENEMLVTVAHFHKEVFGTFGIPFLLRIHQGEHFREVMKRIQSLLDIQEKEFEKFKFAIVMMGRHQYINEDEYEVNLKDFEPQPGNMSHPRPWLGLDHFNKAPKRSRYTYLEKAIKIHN
In short: as §1

USP8 = biological target: T5, USP8 (UniProt P40818)
T5 sequence (whole entry): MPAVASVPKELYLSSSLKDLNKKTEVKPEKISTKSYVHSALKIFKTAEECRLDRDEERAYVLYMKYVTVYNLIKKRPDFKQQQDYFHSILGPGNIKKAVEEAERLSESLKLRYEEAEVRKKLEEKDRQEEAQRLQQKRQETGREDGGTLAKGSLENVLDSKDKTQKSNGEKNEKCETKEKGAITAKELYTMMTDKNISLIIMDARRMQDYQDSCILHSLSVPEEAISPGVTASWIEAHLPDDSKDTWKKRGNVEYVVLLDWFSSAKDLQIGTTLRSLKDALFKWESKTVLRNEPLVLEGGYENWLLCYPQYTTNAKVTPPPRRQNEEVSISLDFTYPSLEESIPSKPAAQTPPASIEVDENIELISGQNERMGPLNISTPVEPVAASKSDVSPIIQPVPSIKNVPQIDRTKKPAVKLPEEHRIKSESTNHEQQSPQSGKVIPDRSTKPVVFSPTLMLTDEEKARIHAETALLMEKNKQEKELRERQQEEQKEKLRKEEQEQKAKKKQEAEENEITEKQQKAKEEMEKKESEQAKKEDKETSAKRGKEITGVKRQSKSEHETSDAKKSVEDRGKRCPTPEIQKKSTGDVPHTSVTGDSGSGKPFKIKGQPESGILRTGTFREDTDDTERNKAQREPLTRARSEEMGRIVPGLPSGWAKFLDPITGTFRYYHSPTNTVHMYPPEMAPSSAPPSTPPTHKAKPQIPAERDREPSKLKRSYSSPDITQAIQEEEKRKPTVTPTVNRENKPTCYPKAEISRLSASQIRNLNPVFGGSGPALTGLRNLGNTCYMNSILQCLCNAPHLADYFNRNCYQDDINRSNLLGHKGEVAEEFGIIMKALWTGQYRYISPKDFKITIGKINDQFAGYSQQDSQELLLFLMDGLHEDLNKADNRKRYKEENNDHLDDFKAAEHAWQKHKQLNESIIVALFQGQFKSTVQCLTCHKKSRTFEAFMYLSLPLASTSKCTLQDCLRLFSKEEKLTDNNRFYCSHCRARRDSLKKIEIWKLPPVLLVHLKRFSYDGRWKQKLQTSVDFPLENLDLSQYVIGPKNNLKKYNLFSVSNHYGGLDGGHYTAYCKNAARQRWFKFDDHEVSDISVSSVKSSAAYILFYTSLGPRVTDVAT
In short: as §1

Measured: log2 ratio of Biotin-Ahx-Ub-VS probe labelling

Cl.O=C(CCl)N[C@H]1C[C@@H](n2cccn2)C1
inactive: USP42 0.0882 | USP46 -0.00232 | USP47 0.175 | USP48 0.0582 | USP5 -0.126 | USP54 -0.186 | USP7 -0.218 | USP8 0.27
